Experimental data as given in the supplement of paper PMC10981050.
Several values for one entry are separate records, joined by “and”; a condition that tells them apart may be missing. Identical values can stand only once. Counter-ions that a name gives are not always drawn.

Key:
Test in all cases: cell viability relative to vehicle control; higher = less cytotoxic
Conditions in all cases: 10 µM
K562 = test system: K562
Procedure, shortened: (§1)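 Each screen used CRISPR-edited mutant and wild-type clones from four leukaemia lines. Compounds were acoustically dispensed at a single 10 µM dose, and CellTiter-Glo luminescence was read after 48 h with the supernatant first removed. Viability was analysed in Genedata Screener and given as percent of the on-plate vehicle control.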

MARIMO = test system: MARIMO
Procedure, shortened: as §1

MOLM14 = test system: MOLM14
Procedure, shortened: as §1

OCI-AML2 = test system: OCI-AML2
Procedure, shortened: as §1

SMILES	cell viability (K562; SRSF2 genotype: SRSF2 P95H/wt)	cell viability (K562; SRSF2 genotype: SRSF2 wt/wt) [%]	cell viability (MARIMO; SRSF2 genotype: SRSF2 P95H/wt) [%]	cell viability (MARIMO; SRSF2 genotype: SRSF2 wt/wt) [%]	cell viability (MOLM14; SRSF2 genotype: SRSF2 P95H/wt) [%]	cell viability (MOLM14; SRSF2 genotype: SRSF2 wt/wt) [%]	cell viability (OCI-AML2; SRSF2 genotype: P95H/wt) [%]	cell viability (OCI-AML2; SRSF2 genotype: wt/wt) [%]
CC(=O)O[C@H]1C(=O)[C@@]2(C)[C@H]([C@H](OC(=O)c3ccccc3)[C@]3(O)C[C@H](OC(=O)[C@H](O)[C@@H](NC(=O)c4ccccc4)c4ccccc4)C(C)=C1C3(C)C)[C@]1(OC(C)=O)CO[C@@H]1C[C@@H]2O [7-Epitaxol]	19.6% and 30.7%	26.1	7.11	4.44	8	2.61	6.19	12.1
Nc1ncnc2c1c(-c1cnc3[nH]ccc3c1)nn2C1CCCC1	6.97% and 21.9%	9.11	27.8	26.9	9.21	13.2	2.15	7.66
CCCC[S+]([O-])c1sc2nc(-c3cccs3)cc(-c3ccccc3)c2c1N (stereo unspecified)	94.5% and 97%	92.9	95	109	103	99.4	98.7	98.8
O=C1NC(=O)/C(=C/c2ccc3nccc(-c4ccncc4)c3c2)S1	62.8% and 84%	69.7	54.6	50.5	40.1	42	25.4	28.8
CCn1cc(C(=O)O)c(=O)c2cc(F)c(N3CCNCC3)cc21 [Norfloxacin (Norxacin)]	91.3% and 98.8%	90.9	88.7	95.5	90.5	91.8	97.4	91.5
CCOC(=O)C1=C(C)NC(C)=C(C(=O)OCC)C1c1ccccc1/C=C/C(=O)OC(C)(C)C [Lacidipine (Lacipil, Motens)]	51% and 64.8%	53.2	53.8	40.3	49.7	39.8	44	42.9
O=c1oc2cc(O)ccc2c2ccc(O)cc12 [S5312 Urolithin A.cdx]	98.3% and 101%	106	99.9	98.3	97.4	105	89	94.5
Cc1ccc(NC(=O)c2ccc(CN3CCN(C)CC3)cc2)cc1Nc1nccc(-c2cccnc2)n1 [Imatinib Mesylate (STI571)]	11.9% and 25.7%	16.7	103	104	80.7	94	82.3	78
Oc1nc(-c2ccc(C(F)(F)F)cc2)nc2c1CSCC2	105% and 99.2%	105	104	105	94	95.5	94.6	96.7
COc1ccc(Oc2cc(NCCC(F)(F)F)c3ncc(-c4ccc(C(=O)NC5CC5)c(C)c4)n3n2)c(F)c1F	103% and 102%	108	67.6	77.1	58.9	42.6	71.4	72.9
CCOC(=O)c1ccc(N)cc1 [Benzocaine]	92% and 83.9%	94.2	84	91.7	87.9	92.4	91.4	94.6
C[C@H](Nc1ncnc2[nH]cnc12)c1cc2ccc(F)cc2nc1-c1ccccn1	90.3% and 89.3%	91.5	81.5	85	69.2	67	64.5	73.4
C=CC(=O)Nc1cc(Nc2nccc(-n3cc(CN(C)C)c(-c4ccccc4)n3)n2)c(OC)cc1N1CCOCC1	85.6% and 94.6%	84.8	76.5	80.2	74.2	75.5	63.9	63.3
COc1ccc2c(c1)c(CC(=O)O)c(C)n2C(=O)c1ccc(Cl)cc1 [Indometacin Sodium]	97.1% and 90.1%	101	96.7	103	105	101	98.3	110
O=[N+]([O-])c1cn2c(n1)OC[C@@H](OCc1ccc(OC(F)(F)F)cc1)C2	94.3% and 98.1%	91.8	92.7	101	97.8	97.5	98.9	99.5
C/C=C(/C)C(=O)OC(=O)/C(C)=C\C [Angelic anhydride]	98.7% and 106%	113	101	101	103	107	102	100
[F][Ti]([F])([F])[F] [Titanium tetrafluoride]	102% and 89.4%	98.7	99.2	105	97.3	102	98.9	99
OCC1(O)COc2cc(O)ccc2-c2cc(O)c(O)cc2C1 (stereo unspecified) [Protosappanin B]	93.9% and 95.9%	95.7	100	97.1	102	96.2	97.3	99.5
Cc1ccc(S(=O)(=O)NC(=O)NN2CC3CCCC3C2)cc1 (stereo unspecified) [Gliclazide (Diamicron)]	95.8% and 105%	109	106	111	103	106	113	101

SMILES	cell viability (K562; SRSF2 genotype: SRSF2 P95H/wt)	cell viability (K562; SRSF2 genotype: SRSF2 wt/wt) [%]	cell viability (MARIMO; SRSF2 genotype: SRSF2 P95H/wt) [%]	cell viability (MARIMO; SRSF2 genotype: SRSF2 wt/wt) [%]	cell viability (MOLM14; SRSF2 genotype: SRSF2 P95H/wt) [%]	cell viability (MOLM14; SRSF2 genotype: SRSF2 wt/wt) [%]	cell viability (OCI-AML2; SRSF2 genotype: P95H/wt) [%]	cell viability (OCI-AML2; SRSF2 genotype: wt/wt) [%]
CCC(C)n1ncn(-c2ccc(N3CCN(c4ccc(OCC5COC(Cn6cncn6)(c6ccc(Cl)cc6Cl)O5)cc4)CC3)cc2)c1=O (stereo unspecified) [Itraconazole (Sporanox)]	76.7% and 94.4%	83.1	49.6	55	71.1	96.7	50.8	55.4
Oc1ccc(-c2nc(-c3ccc(F)cc3)c(-c3ccncc3)[nH]2)cc1	89.5% and 96.2%	93.5	101	113	97.9	97.3	99.7	106
Oc1ccc2c(c1)OC[C@H]1c3cc4c(cc3O[C@@H]21)OCO4 [Maackiain]	82.8% and 87.4%	79.4	80	83.8	90.7	85.4	82.3	84.6
NC(=O)N1c2ccccc2C=Cc2ccccc21 [Carbamazepine (Carbatrol)]	95.3% and 86.7%	90.3	81.3	97.6	88.3	87.9	92	104
CN1CCC(=C2c3ccccc3CCc3cccnc32)CC1 [Azatadine dimaleate]	100% and 108%	94.1	92.2	102	91.9	100	88	99
OC[C@H]1NC[C@H](O)[C@@H](O)[C@@H]1O [1-Deoxynojirimycin]	103% and 98.1%	94.5	103	107	97.8	106	96.4	108
Cc1nc(Nc2ncc(C(=O)Nc3c(C)cccc3Cl)s2)cc(N2CCN(CCO)CC2)n1 [Dasatinib]	21.5% and 39.8%	27.1	68.1	61.3	40.3	35.1	31.8	40.6
COc1cccc(-c2c(C)n(Cc3c(F)cccc3C(F)(F)F)c(=O)n(C[C@H](NCCCC(=O)O)c3ccccc3)c2=O)c1F [Elagolix Sodium]	97% and 93%	96.3	104	115	99	101	110	104
CCCCCCCCCC(=O)N[C@@H](Cc1c[nH]c2ccccc12)C(=O)N[C@H](CC(N)=O)C(=O)N[C@@H](CC(=O)O)C(=O)N[C@@H]1C(=O)NCC(=O)N[C@@H](CCCN)C(=O)N[C@@H](CC(=O)O)C(=O)N[C@H](C)C(=O)N[C@@H](CC(=O)O)C(=O)NCC(=O)N[C@H](CO)C(=O)N[C@@H]([C@H](C)CC(=O)O)C(=O)N[C@@H](CC(=O)c2ccccc2N)C(=O)O[C@@H]1C [Daptomycin]	94.1% and 95.3%	95	94	103	99	96.5	96	103
CN(C)c1ccc2c(c1)Sc1cc(N(C)C)ccc1N2 [TRx0237 (LMTX) mesylate]	35.5% and 35.7%	20.9	20.4	18.9	5.72	2.96	6.33	10.7
O=C(Nc1cc(Cl)cc2c1[nH]c1cnccc12)c1cccnc1	89% and 95.7%	88.8	111	116	85.2	101	86.8	85.9
CC1=C(C(=O)Nc2ccc3[nH]ncc3c2)C(c2ccc(F)cc2)NC(=O)N1 (stereo unspecified)	101% and 97.9%	110	102	99.9	38.5	91.7	33.7	51.5
CO[C@@H]1[C@@H](O[C@@H]2O[C@H](C)[C@@H](O[C@H]3C[C@@](C)(O)[C@@H](O)[C@H](C)O3)[C@H](N(C)C)[C@H]2O)[C@@H](CC=O)C[C@@H](C)[C@@H](O[C@H]2CC[C@H](N(C)C)[C@@H](C)O2)/C=C/C=C/C[C@@H](C)OC(=O)C[C@H]1OC(C)=O [Acetylspiramycin (ASPM)]	87.2% and 93.6%	89.4	91.4	90.3	84.4	90.9	83.1	76.8
CC(C)C12CCC(C)(CC1)O2 [1,4-Cineole]	104% and 101%	104	103	103	105	110	99.4	97.7
Cc1ccc(C(=O)Nc2ccc(CN3CCN(C)CC3)c(C(F)(F)F)c2)cc1C#Cc1cnc2[nH]ncc2c1 [GZD824 Dimesylate]	0.41% and 0.25%	0.26	0.31	0.33	0.15	0.17	0.16	0.2
CCn1cc(C(=O)O)c(=O)c2cc(F)c(N3CCN(C)CC3)cc21 [Pefloxacin Mesylate Dihydrate]	83.5% and 78%	80.7	88	94.2	87.7	92.1	90.9	94.8
CCc1ccc(OCc2ccccc2C(=O)Nc2ccc3nc(C)cc(N)c3c2)cc1	0.54% and 0.5%	0.47	0.43	0.59	0.48	0.57	0.44	0.53
CC1(C)[C@@H](O[C@H]2O[C@H](C(=O)O)[C@@H](O)[C@H](O)[C@H]2O[C@@H]2O[C@H](C(=O)O)[C@@H](O)[C@H](O)[C@H]2O)CC[C@]2(C)[C@H]3C(=O)C=C4[C@@H]5C[C@@](C)(C(=O)O)CC[C@]5(C)CC[C@@]4(C)[C@]3(C)CC[C@@H]12 [Dipotassium glycyrrhizinate]	105% and 104%	102	103	112	103	103	101	105
